Data on 38 compounds can be found in PubChem BioAssay (Tox21).

Each structure is given as a SMILES string. Values joined by “and” are separate entries in the source; they are usually repeats but may differ in a detail not shown here. Identical values can stand only once. Results filed as inconclusive are left out. The source holds several records for some structures; these can differ, active in one and inactive in another. Active and inactive are the calls of the source. Calls come from the whole dose curve; as a rule, active = well fitted curve in the direction sought with a large enough effect in the repeat runs; inconclusive = weak or mixed curves; inactive = no such curve, though single readings can be large; an effect the other way counts as inactive or inconclusive.

Test [1] addresses Cytochrome P450 2C9 (Homo sapiens) (UniProt P11712). Kind of test: Cytochrome P450 Family 2 Subfamily C Member 9 (CYP2C9) small molecule antagonists: luciferase reporter qHTS assay (AID 1671198). An outline of the steps:
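Enzyme-substrate mix preincubated with compound 10 min at room temperature; reaction started with NADPH regeneration solution, 1 h 37C. Luminescent luciferin product read after 20 min detection reagent.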

Test [2] has as its target Cytochrome P450 1A2 (Homo sapiens) (UniProt P05177). Nature of the test: Cytochrome P450 Family 1 Subfamily A Member 2 (CYP1A2) small molecule antagonists: luciferase reporter qHTS assay (AID 1671199). The essentials: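 Compounds were incubated with CYP1A2 and a luminogenic proluciferin substrate for 10 min at room temperature before the reaction was started with NADPH regeneration solution. After 1 h, detection reagent was added and light output, proportional to CYP activity, was recorded.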
On the technique in general: In a reporter assay the amount or activity of a reporter protein is the signal.

In test [3] the target is Voltage-gated inwardly rectifying potassium channel KCNH2 (Homo sapiens) (UniProt Q12809). Nature of the test: Human Ether-a-go-go-Related Gene (hERG) channel small molecule antagonists: fluorescence cell-based qHTS assay (AID 1671200). The essentials:
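hERG-U2OS cells plated overnight at 37 C, loaded with FluxOR II dye 1 h at RT in dark; after 10 min, thallium stimulus added. Fluorescence (480/540 nm) read kinetically for 2 min at 1 s intervals.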
Background: hERG is a cardiac potassium channel; its block is linked to QT prolongation.

Test [4] has as its target Cytochrome P450 3A4 (Homo sapiens) (UniProt P08684). Kind of test: Cytochrome P450 Family 3 Subfamily A Member 4 (CYP3A4) small molecule antagonists: luciferase reporter qHTS assay (AID 1671201). The essentials: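 P450-Glo CYP3A4 luminescent assay: compounds preincubated 10 min at room temperature with enzyme and proluciferin substrate, NADPH regeneration added, 1 h room-temperature reaction, stopped with luciferin detection reagent; luminescence read after 20 min. Ketoconazole positive control.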
Note: nearly all actives have a fitted effect of over 50% in size.
Potency is the fitted concentration of half-maximal effect.

Chain of Cytochrome P450 3A4 (Homo sapiens) (P08684 whole entry, looked up): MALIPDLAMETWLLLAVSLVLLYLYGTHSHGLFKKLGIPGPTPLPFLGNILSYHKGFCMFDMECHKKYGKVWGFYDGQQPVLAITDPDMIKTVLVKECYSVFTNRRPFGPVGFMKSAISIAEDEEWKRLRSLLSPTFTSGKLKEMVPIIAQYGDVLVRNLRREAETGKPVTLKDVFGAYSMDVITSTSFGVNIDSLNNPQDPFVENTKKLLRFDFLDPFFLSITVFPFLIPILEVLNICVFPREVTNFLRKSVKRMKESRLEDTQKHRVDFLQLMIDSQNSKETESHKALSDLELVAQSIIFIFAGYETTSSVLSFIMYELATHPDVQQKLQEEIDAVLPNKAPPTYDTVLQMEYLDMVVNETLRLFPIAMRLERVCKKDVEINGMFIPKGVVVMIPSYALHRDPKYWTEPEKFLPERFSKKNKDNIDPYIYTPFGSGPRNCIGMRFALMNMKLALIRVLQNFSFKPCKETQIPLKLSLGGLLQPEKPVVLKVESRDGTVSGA
Chain of Cytochrome P450 1A2 (Homo sapiens) (P05177 whole entry, looked up): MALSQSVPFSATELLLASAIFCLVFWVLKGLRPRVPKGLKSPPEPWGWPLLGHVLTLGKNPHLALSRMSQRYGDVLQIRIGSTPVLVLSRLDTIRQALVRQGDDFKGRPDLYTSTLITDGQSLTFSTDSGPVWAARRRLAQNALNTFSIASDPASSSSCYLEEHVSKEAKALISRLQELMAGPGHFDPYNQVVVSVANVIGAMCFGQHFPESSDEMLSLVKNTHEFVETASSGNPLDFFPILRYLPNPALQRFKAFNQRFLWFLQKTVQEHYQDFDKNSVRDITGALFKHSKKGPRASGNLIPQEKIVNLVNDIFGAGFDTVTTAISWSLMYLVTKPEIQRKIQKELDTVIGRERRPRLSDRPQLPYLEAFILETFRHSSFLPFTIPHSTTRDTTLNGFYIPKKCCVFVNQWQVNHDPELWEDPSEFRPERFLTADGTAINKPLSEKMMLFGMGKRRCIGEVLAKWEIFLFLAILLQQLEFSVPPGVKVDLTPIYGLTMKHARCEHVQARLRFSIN
Chain of Cytochrome P450 2C9 (Homo sapiens) (P11712 whole entry, looked up): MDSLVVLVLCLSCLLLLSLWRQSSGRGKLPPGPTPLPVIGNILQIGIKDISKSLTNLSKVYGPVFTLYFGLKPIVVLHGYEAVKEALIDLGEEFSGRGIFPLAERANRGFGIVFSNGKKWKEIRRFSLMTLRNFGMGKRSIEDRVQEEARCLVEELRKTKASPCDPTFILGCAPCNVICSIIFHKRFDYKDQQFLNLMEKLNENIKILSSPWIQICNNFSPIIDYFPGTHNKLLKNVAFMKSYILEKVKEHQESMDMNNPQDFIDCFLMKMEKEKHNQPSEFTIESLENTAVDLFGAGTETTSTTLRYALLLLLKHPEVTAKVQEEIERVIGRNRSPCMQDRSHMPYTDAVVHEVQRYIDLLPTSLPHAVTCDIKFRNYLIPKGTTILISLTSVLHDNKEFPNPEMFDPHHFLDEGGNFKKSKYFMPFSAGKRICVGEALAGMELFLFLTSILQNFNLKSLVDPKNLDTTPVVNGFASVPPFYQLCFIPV
Chain of Voltage-gated inwardly rectifying potassium channel KCNH2 (Homo sapiens) (Q12809 whole entry, looked up): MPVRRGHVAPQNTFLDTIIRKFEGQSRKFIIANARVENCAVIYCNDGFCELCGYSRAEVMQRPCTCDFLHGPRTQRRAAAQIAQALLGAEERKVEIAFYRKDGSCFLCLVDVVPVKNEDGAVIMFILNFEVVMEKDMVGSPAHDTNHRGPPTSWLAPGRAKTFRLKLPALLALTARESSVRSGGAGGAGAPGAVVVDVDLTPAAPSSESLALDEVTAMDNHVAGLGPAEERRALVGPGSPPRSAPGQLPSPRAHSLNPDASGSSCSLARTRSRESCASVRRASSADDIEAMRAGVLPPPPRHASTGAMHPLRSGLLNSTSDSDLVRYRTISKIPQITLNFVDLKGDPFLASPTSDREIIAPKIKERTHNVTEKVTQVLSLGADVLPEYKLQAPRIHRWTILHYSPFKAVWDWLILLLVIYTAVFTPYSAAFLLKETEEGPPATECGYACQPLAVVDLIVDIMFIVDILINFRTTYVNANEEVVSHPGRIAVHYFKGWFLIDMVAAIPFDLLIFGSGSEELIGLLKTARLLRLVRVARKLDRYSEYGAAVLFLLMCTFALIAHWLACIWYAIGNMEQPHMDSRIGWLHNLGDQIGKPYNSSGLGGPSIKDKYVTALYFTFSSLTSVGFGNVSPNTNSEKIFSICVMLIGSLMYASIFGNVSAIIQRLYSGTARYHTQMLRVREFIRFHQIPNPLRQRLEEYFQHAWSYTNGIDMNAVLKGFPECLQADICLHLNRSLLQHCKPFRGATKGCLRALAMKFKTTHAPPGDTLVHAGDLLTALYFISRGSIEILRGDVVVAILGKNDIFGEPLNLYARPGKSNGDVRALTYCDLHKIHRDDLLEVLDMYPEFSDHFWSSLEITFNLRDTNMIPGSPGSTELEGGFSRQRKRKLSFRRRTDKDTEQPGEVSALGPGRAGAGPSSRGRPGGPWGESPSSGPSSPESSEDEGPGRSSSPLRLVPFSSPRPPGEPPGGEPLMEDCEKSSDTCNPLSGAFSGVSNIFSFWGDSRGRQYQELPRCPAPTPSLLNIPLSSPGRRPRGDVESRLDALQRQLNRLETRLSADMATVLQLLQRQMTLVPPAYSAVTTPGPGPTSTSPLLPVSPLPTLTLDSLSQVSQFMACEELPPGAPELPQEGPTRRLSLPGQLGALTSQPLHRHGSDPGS

Consider `Nc1cccc(C(F)(F)F)c1`, for which the Potency result in test [1], in test [2], in test [3] and in test [4] was “inactive” in each case.
Regarding `C[n+]1ccn(CCO)c1`, the Potency entry in test [1], in test [2], in test [3] and in test [4] was “inactive” in each case.
On to `CS(=O)(=O)c1ccc(Cl)cc1`, for which the Potency entry in test [1], in test [2], in test [3] and in test [4] was “inactive” in each case.
With `COC(=O)/C=C\C(=O)OC`, the Potency entry in test [1], in test [2], in test [3] and in test [4] was “inactive” in each case.
Regarding `CCOC(=O)CC(=O)OCC`, the Potency entry in test [1], in test [2], in test [3] and in test [4] was “inactive” throughout.
`C=C(C)CC(C)(C)C`: the Potency entry in test [1], in test [2], in test [3] and in test [4] was “inactive” each time.
With `O=C(Cl)c1ccc(C(=O)Cl)cc1`, the Potency result in test [1], in test [3] and in test [4] was “inactive” in each case. For the same compound, the Potency result in test [2] is “inactive and 63.3 µM (active)”.
In the case of `CC1(C)[C@@H](O[C@H]2O[C@H](C(=O)O)[C@@H](O)[C@H](O)[C@H]2O[C@@H]2O[C@H](C(=O)O)[C@@H](O)[C@H](O)[C@H]2O)CC[C@]2(C)[C@H]3C(=O)C=C4[C@@H]5C[C@@](C)(C(=O)O)CC[C@]5(C)CC[C@@]4(C)[C@]3(C)CC[C@@H]12`, the Potency entry in test [1], in test [2], in test [3] and in test [4] was “inactive” throughout.
In the case of `O=C1OC(=O)c2c(Cl)c(Cl)c(Cl)c(Cl)c21`, the Potency entry in test [1], in test [2], in test [3] and in test [4] was “inactive” each time.
With `CC(=O)OCCC(C)C`, the Potency entry in test [1], in test [2], in test [3] and in test [4] was “inactive” in each case.
On to `CCCN(CCC)C(=O)SCC`, for which the Potency entry in test [1], in test [2], in test [3] and in test [4] was “inactive” throughout.
On to `c1cnc2c(c1)ccc1cccnc12`, for which the Potency in test [1] was 8.94 µM (active); in test [2], 10.1 µM (active) and 14.2 µM (active) and 11.2 µM (active). In addition, the Potency entry in test [3] and in test [4] was “inactive” each time.
For the compound `NC(=O)NC(N)=O`, the Potency entry in test [1], in test [2] and in test [3] was “inactive” each time.
Turning to `CC/C(C)=N/O`, the Potency result in test [1], in test [2], in test [3] and in test [4] was “inactive” each time.
As for `OCc1ccc(Cl)cc1Cl`, the Potency result in test [1], in test [3] and in test [4] was “inactive” throughout. Besides, the Potency in test [2] was 39.9 µM (active).
With `OCC(CO)(CO)CO`, the Potency result in test [1], in test [2], in test [3] and in test [4] was “inactive” each time.
With `COc1ccc(N)c(OC)c1`, the Potency was 15.3 µM (active) and 35.6 µM (active) in test [1]; 39.9 µM (active) in test [2]; 3.84 µM (active) and 11.3 µM (active) in test [4]. The Potency entry in test [3] is “inactive”.
Consider `CC1(C)C(=O)N(Cl)C(=O)N1Cl`, for which the Potency result in test [1], in test [2], in test [3] and in test [4] was “inactive” throughout.
For `COc1c2ccoc2cc2oc(=O)ccc12`, the Potency was 2.89 µM (active) and 2.52 µM (active) in test [1]; 364 nM (active) and 283 nM (active) in test [2]; 6.47 µM (active) and 10 µM (active) in test [4]. Further, the Potency entry in test [3] was “inactive”.
Turning to `Cc1ccc(Cl)cc1`, the Potency in test [1] is 63.3 µM (active). Further, the Potency entry in test [2], in test [3] and in test [4] was “inactive” throughout.
Turning to `NCCNCCNCCN`, the Potency result in test [3] was “inactive”.
`COc1ccc([C@@H]2CC(=O)c3c(O)cc(O[C@@H]4O[C@H](CO[C@@H]5O[C@@H](C)[C@H](O)[C@@H](O)[C@H]5O)[C@@H](O)[C@H](O)[C@H]4O)cc3O2)cc1OC`: the Potency result in test [2] and in test [3] was “inactive” each time.
As to `Nc1nc(N)c2nc(-c3ccccc3)c(N)nc2n1`, in test [2], the Potency is 36 µM (active) and 31.7 µM (active) and 24.5 µM (active). Further, the Potency entry in test [3] is “inactive”.
Take `NC(=O)c1ncn([C@@H]2O[C@H](CO)[C@@H](O)[C@H]2O)n1`: the Potency entry in test [2], in test [3] and in test [4] was “inactive” each time.
Turning to `NC1CCCCC1N` (centres undefined), the Potency result in test [3] was “inactive”.
Regarding `CC(C)(CO)CO`, the Potency result in test [1], in test [3] and in test [4] was “inactive” throughout.
In the case of `CC(C)(C)NC[C@H](O)COc1nsnc1N1CCOCC1`, the Potency entry in test [1] and in test [3] was “inactive” in each case.
With `O=c1c(O)c(-c2ccc(O)c(O)c2)oc2cc(O)cc(O)c12`, the Potency result in test [3] was “inactive”.
For the compound `Cc1ccccc1Cl`, the Potency result in test [2], in test [3] and in test [4] was “inactive” throughout.
As to `Oc1ccc(Cc2ccccc2O)cc1`, the Potency entry in test [2], in test [3] and in test [4] was “inactive” in each case.
With `CC(=O)OC[C@H]1O[C@@](COC(C)=O)(O[C@H]2O[C@H](COC(C)=O)[C@@H](OC(C)=O)[C@H](OC(C)=O)[C@H]2OC(C)=O)[C@@H](OC(C)=O)[C@@H]1OC(C)=O`, the Potency entry in test [2] and in test [3] was “inactive” throughout.
For `Cc1cccc(C)c1[N+](=O)[O-]`, the Potency result in test [1], in test [2], in test [3] and in test [4] was “inactive” throughout.
As for `Cc1ccc([N+](=O)[O-])cc1N`, the Potency in test [2] is 11.2 µM (active) and 8.94 µM (active). Moreover, the Potency result in test [3] was “inactive”.
Take `CC[N+](CC)(CC(=O)Nc1c(C)cccc1C)Cc1ccccc1`: the Potency entry in test [2] is “inactive”. In addition, the Potency in test [3] is 24.5 µM (active) and inactive.
In the case of `C=C(CC(=O)O)C(=O)O`, the Potency entry in test [3] is “inactive”.
`CCCCC(CC)COC(=O)c1ccc(C(=O)OCC(CC)CCCC)cc1` (centres undefined): the Potency result in test [1], in test [3] and in test [4] was “inactive” throughout.
For the compound `Cc1ncc(CO)c(CO)c1O`, the Potency result in test [2] and in test [3] was “inactive” in each case.
Regarding `CCc1cccc(O)c1`, the Potency entry in test [1], in test [3] and in test [4] was “inactive” each time.
